The text below walks through data of PubChem BioAssay (NCI).

Common to all, as to experiment: NCI-60 one-dose screen, 48 h (100 = growth as untreated, 0 = no growth, -100 = all killed)
Conditions in all cases: 10 µM unless noted

In assay [1] the test system is NCI-H23 lung.
Assay [2] has as its system NCI-H226 lung.
The test system of assay [3] is NCI-H322M lung.
Assay [4] relates to NCI-H460 lung.
Assay [5] relates to NCI-H522 lung.
The test system of assay [6] is A549/ATCC NSCLC.
Assay [7] concerns 786-0 renal.
The subject of assay [8] is COLO 205 colon.
Assay [9] deals with DU-145 prostate.
In assay [10] the test system is K-562 leukemia.
In assay [11] the test system is MALME-3M melanoma.
For assay [12], the system named is MDA-MB-231 breast.
Assay [13] has as its system RXF 393 renal.
Assay [14] has as its system SF-268 CNS.
Assay [15] concerns SF-295 CNS.
The subject of assay [16] is SF-539 CNS.
The subject of assay [17] is UACC-257 melanoma.
For assay [18], the system named is M14 melanoma.
In assay [19] the test system is HOP-62 NSCLC.
Assay [20] has as its system HOP-92 NSCLC.

Compounds without any hit were thinned out: in the full panel of roughly 83,000, 20% have a hit.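 Note: values are percent growth. 100 is the growth of untreated cells, values between 100 and 0 indicate rising inhibition; between -100 and 0 indicates cell death.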 A number with no mark means an inactive call. Activity calls are given as the source filed them. Rule for the calls: active = growth percent below 10; inactive = the rest.

`Cc1ccc2cccc(OC(=O)Nc3cccc(C(F)(F)F)c3)c2n1`: the growth was 37.1% in assay [1]; 67.7% in [2]; 88.7% in [3]; 27.5% in assay [4]; 37.2% in assay [5]; 42.7% in assay [6]. Moreover, the growth in assay [7] is 78.6%; in [8], 62.3%; in assay [9], 71.1%; in assay [10], 33.5%; in assay [11] it was 82%; in [12], 86.6%. Moreover, the growth in assay [13] was 95.6%; in assay [14] it was 95%; in assay [15], 6.24% (active); in assay [16], 96.4%; in [17], 87.3%; in [18], 85.5%.

Take `O=C(/C=C/C(Cl)(Cl)Cl)Nc1ccc(Cl)cc1`: the growth in assay [1] is 81.5%; in assay [3], 126%; in assay [19], 125%; in assay [4] it was 115%; in assay [20] it was 82.1%; in assay [5], -51.6% (active). In addition, the growth in [6] was 103%; in [7], 109%; in assay [8] it was 98.6%; in assay [9], 97.7%; in [10] it was 65.7%; in assay [11], 121%. The growth in [12] is 113%; in assay [13], 87%; in [14], 112%; in [15] it was 115%; in assay [16] it was 103%; in assay [17], 102%. In addition, in [18], the growth is 105%.

Consider `Nc1cccc2cccc([N+](=O)[O-])c12`, for which the growth is 101% in assay [1]; 94.8% in [2]; 114% in [3]; 112% in assay [4]; 104% in assay [5]; 106% in assay [6]. The growth in [7] was 100%; in assay [8], 94.1%; in assay [9] it was 118%; in [11], 111%; in assay [13], 110%; in assay [14], 109%. In addition, the growth in assay [15] is 95.6%; in assay [16] it was 113%; in [17], 100%; in assay [18], 107%.

Regarding `COc1ccc(C(OCC2OC(n3ccc(NC(=O)c4ccccc4)nc3=O)C(O)C2O)(c2ccccc2)c2ccccc2)cc1` (stereo not drawn), the growth in assay [1] was 54.8%; in assay [2] it was 29.9%; in assay [3] it was 109%; in assay [5], 67.9%; in assay [6] it was 28.1%; in assay [7], 52.5%. The growth was 39.5% in [8]; 52.4% in [9]; 32.7% in assay [10]; 58.2% in [12]; 31% in [13]; 54.2% in assay [14]. The growth in assay [15] was 41.7%; in assay [16], 42.9%; in assay [17], 64.3%; in [18], 40.2%.

For the compound `COc1ccc2nc3cc([N+](=O)[O-])ccc3c(NNc3ccccc3)c2c1`, the growth in assay [1] was 66.6%; in assay [3], 86.9%; in assay [19], 37%; in [4], 82.4%; in assay [20], 14.8%; in assay [5], 85%. Also, the growth in assay [6] is 95.2%; in [7], -18.8% (active); in assay [8] it was 99.8%; in assay [9] it was 89.6%; in assay [10], 90.5%; in assay [11] it was 90.9%. Besides, the growth in assay [12] was 66.5%; in assay [13] it was 46.9%; in assay [14], 56.8%; in assay [15], 56%; in [16] it was 22.6%; in [17], 101%.

For `CC(=O)c1c(O)c(C)c(O)c2c1OC1=CC(=O)C(C(C)=O)C(=O)C12C` (stereo not drawn), the growth was 79.1% in [1]; 88.6% in assay [2]; 60.3% in assay [3]; 89.1% in [4]; -0.143% (active) in assay [20]; 71.7% in assay [5]. Also, the growth was 96% in assay [6]; 69.9% in assay [7]; 107% in assay [9]; 68.9% in assay [10]; 79.4% in [11]; 96.3% in assay [12]. Further, the growth in assay [13] is 105%; in assay [14], 88.9%; in assay [15], 16.7%; in assay [16], 98%; in [17], 97.8%; in assay [18] it was 67.6%.

`O=C1C=CC(=O)N1c1cccc2c1CCCC2`: the growth in assay [1] is 106%; in assay [3], 91.9%; in assay [19], 105%; in [4] it was 109%; in assay [20] it was 84.2%; in assay [5] it was 11.6%. For the same compound, the growth in [6] is 104%; in [7], 105%; in assay [8] it was 49.1%; in [9], 103%; in assay [10], 57.1%; in assay [11], 85.5%. The growth in assay [12] is 106%; in [13] it was 94.1%; in assay [14] it was 101%; in [15], 90.6%; in assay [16] it was 105%; in assay [17], 103%. Moreover, the growth in assay [18] was 110%.

For `Cc1cc(C(=O)c2ccc(Cl)cc2)ccc1O`, the growth is 102% in [1]; 103% in assay [3]; 85.7% in assay [19]; 106% in [4]; 104% in [20]; 72.5% in assay [5]. The growth is 91.8% in [6]; 79.7% in assay [7]; 122% in assay [8]; 98.2% in [9]; 112% in assay [10]; 112% in assay [11]. The growth in assay [12] was 94.3%; in assay [13], 75.7%; in assay [14], 92.5%; in assay [15], 90.3%; in assay [16] it was 93%; in [17], 115%. For the same compound, in [18], the growth was 89.2%.
